The source made the active and inactive calls. How the source made its calls: active means hit-call score of the fitted dose curve at least 0.9, where 1 is the maximum; inactive means score below 0.9.

The nature of the test: ATG_GRE_CIS: Attagene CIS-FACTORIAL HepG2 Assay for human Glucocorticoid Response Elements (GRE) (AID 2282947). As to conditions: HepG2 GRE cis-reporter, Attagene multiplex mRNA; actives raise or lower the signal. On the procedure: ATG_CIS is a cell-based, multiplexed-readout assay that uses HepG2, a human liver cell line, with measurements taken at 24 hours after chemical dosing in a 24-well plate.ATG_GRE_CIS is one of 52 assay component(s) measured or calculated from the ATG_CIS assay. It is designed to make measurements of mRNA induction, a form of inducible reporter, as detected with fluorescence intensity signals by Reverse transcription polymerase chain reaction (RT-PCR) and Capillary electrophoresis technology.Data from the assay component ATG_GRE_CIS was analyzed into 1 assay endpoint. This assay endpoint, ATG_GRE_CIS, was analyzed with bidirectional fitting relative to DMSO as the negative control and baseline of activity. Using a type of inducible reporter, measures of mRNA for gain or loss-of-signal activity can be used to understand the reporter gene at the transcription factor-level as they relate to the gene NR3C1. Furthermore, this assay endpoint can be referred to as a primary readout, because this assay has produced multiple assay endpoints where this one serves a reporter gene function. To generalize the intended target to other relatable targets, this assay endpoint is annotated to the nuclear receptor intended target family, where the subfamily is steroidal.
Human liver HepG2 cells are transiently transfected with multiple reporter transcription units (MRTUs) in 6-well plates using FuGene 6 reagent (Roche; 3 ml FuGene/1 mg DNA). The MRTU constructs are regulated by a cis-regulating element (promoter). […] A major difference between the CIS and TRANS system is that in CIS activities of endogenous TFs are measured, whereas the TRANS assay evaluates changes in activities of exogenous, chimeric NR-Gal4 proteins. […] At the end of 24 hour incubation, total RNA was isolated using TriZol reagent (Invitrogen). The isolated RNA is then reverse-transcribed using oligo(dT) primer and Mo-MLV reverse transcriptase (Invitrogen) with DNAse I (Ambion) treatment for 30 min. The one-tenth of the produced cDNA was amplified by PCR using Taq DNA polymerase (Invitrogen) and two reporter sequence-specific primers. The PCR products were fluorescently labeled by primer extension with 6-arboxyfluorescein (6-FAM) 5'-labeled reporter sequence-specific primer (2 min at 95 C, 20 s at 68 C and 10 min at 72 C) and these products were digested with 5U of HpaI (New England Biolabs) for 2h at 37 C. The fragments were purified using Qiaquick PCR columns (Qiagen), analyzed on an ABI 3130xL genetic analyzer (Applied Biosystems) with peak positions identified by using a set of X-rhodamine (ROX)-labeled MapMarker1000 molecular weight standards (BioVentures). The raw capillary electrophoresis data was processed using Attagraph software (Attagene).
`CCN(N=O)C(N)=O`: the outcome was inactive.

As for `CCOP(=S)(OCC)OP(=S)(OCC)OCC`, the compound was classed as inactive.

Regarding `O=NN1CCCCCC1`, the result was inactive.

As for `CCOP(=S)(OCC)Oc1ccc(Cl)cc1Cl`, the compound was called inactive.

As to `O=C(NC(=O)c1c(F)cccc1F)Nc1cc(Cl)c(Oc2ncc(C(F)(F)F)cc2Cl)c(Cl)c1`, the compound was classed as inactive.

In the case of `CCCCC(CC)COC(=O)Cl` (stereo not given), the compound was called inactive.

For the compound `Cc1cc(C(C)(C)c2ccc(O)c(C)c2)ccc1O`, the AC50 is 79.5 µM (active).

In the case of `N#Cc1ccncc1`, the compound was classed as inactive.

On to `Cc1cc(Cl)ccc1O`, for which the compound was called inactive.

Consider `CC1(C)COP(Oc2ccccc2)OC1`, for which the call was inactive.

In the case of `O=C(N[C@H]1CN2CCC1CC2)c1ccc2c(c1)OCCO2`, the call was inactive.

For `CN(C)c1ccc(N=O)cc1`, the AC50 was 23.6 µM (active).

Turning to `Oc1ccc(Cc2ccc(O)cc2)cc1`, the compound was called inactive.

Regarding `Cc1cccc(C)c1NC(=O)CN1CCCC1=O`, the outcome was inactive.

In the case of `Cc1ccccc1OP(=O)(Oc1ccccc1)Oc1ccccc1`, the outcome was inactive.

On to `OCCCCO`, for which the outcome was inactive.

Consider `CCNc1nc(NCC)nc(SC)n1`, for which the outcome was inactive.

Consider `O=c1[nH]c2ccccc2n1C1CCN(CCCC(c2ccc(F)cc2)c2ccc(F)cc2)CC1`, for which the call was inactive.

As for `O=c1oc2ccccc2c(O)c1C(CC(O)c1ccc(-c2ccc(Br)cc2)cc1)c1ccccc1` (stereo not given), the call was inactive.

In the case of `[Cl][Sn]([c]1ccccc1)([c]1ccccc1)[c]1ccccc1`, the call was inactive.

For the compound `NC(=O)c1ccc(N)nc1`, the result was inactive.

For `O=[N+]([O-])c1ccc(Nc2ccccc2)cc1`, the call was inactive.

Take `OC(Cc1ccccc1Cl)(Cn1cncn1)C1(Cl)CC1` (stereo not given): the compound was called inactive.

Regarding `C=CC(F)(C(F)(F)F)C(F)(F)C(F)(F)F` (stereo not given), the compound was classed as inactive.

On to `O=C(O)c1cc(I)cc(I)c1I`, for which the compound was classed as inactive.

On to `CCCSP(=S)(OCC)Oc1ccc(Cl)cc1Cl` (stereo not given), for which the compound was called inactive.

Consider `Clc1ccc(C(Cl)(Cl)Cl)cn1`, for which the call was inactive.

As for `O=S(=O)(Oc1ccc(Cl)cc1)c1ccc(Cl)cc1`, the call was inactive.

With `C=CC(=O)NC(C)(C)CC(C)=O`, the outcome was inactive.

Regarding `CNC(=O)N(C)c1nc2ccccc2s1`, the compound was classed as inactive.

`CC(c1ccc(O)cc1)c1ccc(O)cc1`: the call was inactive.

Take `CCOC(=O)CCN(SN(C)C(=O)Oc1cccc2c1OC(C)(C)C2)C(C)C`: the outcome was inactive.

Take `CCCCS(=O)(=O)Cl`: the call was inactive.

For the compound `CCOP(=S)(OCC)SCSc1cc(Cl)ccc1Cl`, the result was inactive.

Regarding `COc1nn(C(=O)NS(=O)(=O)c2ccccc2OC(F)(F)F)c(=O)n1C`, the compound was called inactive.

On to `CN(CCCC(O)c1cccnc1)N=O` (stereo not given), for which the compound was called inactive.

`CCOC(=O)OC1=C(c2cc(C)ccc2C)C(=O)NC12CCC(OC)CC2` (stereo not given): the compound was called inactive.

Consider `N#CS`, for which the result was inactive.

Turning to `c1csc(-c2ccc(-c3cccs3)s2)c1`, the result was inactive.

`Cc1cccc(OP(=O)(Oc2cccc(C)c2)Oc2cccc(C)c2)c1`: the outcome was inactive.

The record behind these values is PubChem BioAssay (EPA / NIEHS).
